{"source": "ChEMBL document CHEMBL1201862", "about": "“PubChem BioAssay data set” (2004)", "note": "Out of some 44,000 sequences screened, about 2,900 (6.6%) were called active. Rule as the data show it: active = GI50 up to about 1.1 µM and inactive = higher. The list is a sample of the results. Entries with a potency or affinity are not part of this list."}
{"test_system": "MDA-MB-231", "units": {"GI50": "µM"}}
{"substance": "[Bis(aminomethyl)tetramethylenesilane]tetrachloropaltinum(IV), CHEMBL2146189", "GI50": 21}
{"substance": "[Bis(aminomethyl)pentamethylenesilane]tetrachloropaltinum(IV), CHEMBL2146204", "GI50": 19.6}
{"substance": "CISPLATIN, CHEMBL11359", "GI50": 22.4}
{"substance": "[Bis(aminomethyl)tetramethylenesilane]dichloropaltinum(II), CHEMBL2146205", "GI50": 48.6}
{"substance": "[Bis(aminomethyl)pentamethylenesilane]dichloropaltinum(II), CHEMBL2146202", "GI50": 2.01}
{"substance": "[Bis(aminomethyl)dimethylsilane]tetrachloroplatinum(IV), CHEMBL2146190", "GI50": 60.1}
